Compound activity from PubChem BioAssay.
FMDV inh: antivirals against foot and mouth disease virus | actives 1.2% (n = 410,000) | FMDV antiviral cell-based qHTS | Potency, µM (highest dose often 57.9 µM), without a hit: at the top dose activity change, negative = inhibition, usual class: inhibitors; calls by dose curve; tested in HEK293T cells; further: read-out not given here; potency means the concentration at half of the fitted maximal effect; on the % scale 0 is the no-effect control and ±100 the full control effect; nearly all actives have a fitted effect of over 45% in size
Lassa entry inh: inhibitors of Lassa virus binding or cell entry; actives 1.2% (n = 300,000); Potency, µM (doses to about 37.9 µM), for the others: at the highest dose activity change, negative = inhibition, hits mostly inhibitors; Lassa virus pseudotype entry inhibition, cell reporter; calls by dose curve; tested in HEK293 cells; further: potency means the concentration at half of the fitted maximal effect; on the % scale 0 is the no-effect control and ±100 the full control effect; nearly all actives have a fitted effect of over 50% in size
HCMV inh: blocks human cytomegalovirus replication; activity change, negative = inhibition, % at 57.5 µM; actives 4.5% (n = 410,000); HFF cells, HCMV-luciferase reporter, 72 h; hits give low values; in the data active means activity change below about -60%; inconclusive means no clear call, values can overlap the other calls; inactive means above about -39%; further: on the % scale 0 is the no-effect control and ±100 the full control effect
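Steps: HFFs plated, 16 h 37C; compounds added; HCMV-luciferase added to MOI 1 PFU/cell; 72 h 37C; OneGlo reagent, 5 min room temperature; luminescence read, normalized to controls.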
HCV inhibitor: blocks hepatitis C virus; Huh7.5.1 HCVcc-Cre infection, luciferase reporter, 44 h; Potency, µM (doses to about 41.8 µM), inactives show at the top dose activity change, negative = inhibition, actives largely listed as inhibitors; actives 3.4% (n = 340,000); further: potency means the concentration at half of the fitted maximal effect; on the % scale 0 is the no-effect control and ±100 the full control effect
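Antiviral activity was scored by luciferase reporter output from cells infected with HCVcc-Cre (~0.5 moi) in presence of compound, 44 h infection period, cells seeded 1,000/well 4 h prior.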
MARV entry inh: Marburg virus entry inhibition | Marburg virus pseudotyped entry inhibition, cell reporter | Potency, µM (series often up to 37.8 µM), for inactives: at the top dose activity change, negative = inhibition, usual class: inhibitors | AID 540276 | actives 1.8% (n = 300,000); calls by dose curve; tested in HEK293 cells; further: potency means the concentration at half of the fitted maximal effect; on the % scale 0 is the no-effect control and ±100 the full control effect
HCV confirm: HCV inhibition, cherry-pick confirmation; Potency, µM (doses to about 41.8 µM), without a hit: at the highest dose activity, negative = inhibition, actives largely listed as inhibitors; actives 78% (n = 640); shares compounds with HCV inhibitor; HCVcc-Cre infectious virus cell assay, luciferase, inhibition; further: potency means the concentration at half of the fitted maximal effect; nearly all actives have a fitted effect of over 80% in size
HCV cytotox: counter-screen for HCV inhibitors: host cell cytotoxicity. shares compounds with HCV inhibitor. HCV host cell line cytotoxicity counterscreen. Potency, µM (top dose mostly 41.8 µM), for the others: top-dose activity change, negative = cytotoxicity, most hits filed as inhibitors. actives 22% (n = 640). AID 720576;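 further: potency means the concentration at half of the fitted maximal effect; 44 h compound exposure; on the % scale 0 is the no-effect control and ±100 the full control effect; nearly all actives have a fitted effect of over 55% in size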
* marks the source's active call; other numbers are inactive results; ? = inconclusive; · = no result given; [ ] = dose if it differs, or a comment. In the library only some 7.9% were active in any assay of this set; here they are far more common. Unless noted, the call rests on the fitted dose curve; in most records, active means well fitted curve in the direction sought with a large enough effect; inconclusive means small, poorly fitted or top-dose-only effect, or another doubt; inactive means no such curve, though single readings can be large; an effect the other way counts as inactive or inconclusive.

SMILES | FMDV inh | Lassa entry inh | HCMV inh | HCV inhibitor | MARV entry inh | HCV confirm | HCV cytotox
COc1ccc(-c2ccnc(-n3ncc(C(=O)NC(C)(C)CO)c3C3CC3)n2)cc1F | 42.5% | · | · | · | · | · | ·
COc1cc(/C=N/NC(=O)c2ccc(CN3C(=O)c4cccc5cccc3c45)cc2)cc(OC)c1O | -24.7% | · | -32.7 | ? | · | ? | -9.4%
CS(=O)c1nc(-c2ccc(Br)cc2)cc(-c2ccccc2)c1C#N (stereo unspecified) | · | ? | -98.5* | 5.01µM* | ? | ? | ?
O=C(NCc1ccc2c(c1)OCO2)C1CCN(C(=O)Nc2ccc(Cl)cc2)CC1 | -0.1% | 7.1% | 62.7 | ? | 24.6% | 12.5µM* | -1.0%
Cc1ccc2c(c1)c1c3n2CC(=C2C(=O)OC(C)(C)OC2=O)NC3CCC1 (stereo unspecified) | · | -21.9% | -24.5 | 5.01µM* | -28.8% | 28µM* | -34.2%
Cc1ccc(NCC(=O)N/N=C\c2ccc([N+](=O)[O-])o2)cc1 | · | -29.3% | -82.4* | 3.16µM* | ? | 14.1µM* | ?
CCOC(=O)N1CCN(C(=O)CSCC(=O)Nc2nc(-c3ccc4c(c3)OCO4)cs2)CC1 | ? | 7.2% | · | ? | ? | 15.8µM* | -24.3%
Cc1cnc(NC(=O)C2CC(=O)N(c3cccc(Cl)c3)C2)s1 (stereo unspecified) | -13.5% | · | -99.1* | 3.16µM* | · | 8.87µM* | 3.53µM*
Cc1cc(C)c(S(=O)(=O)N2CCC(N3CCN(Cc4ccccc4)C(=O)C3=O)CC2)c(C)c1 | -17.3% | 10.1%[46.1 µM] | 15.2 | · | · | · | ·
Cc1cccc(Nc2nc(-c3c(C)nc4ccccn34)cs2)c1 | · | ? | -94.5* | 2.51µM* | ? | 14.1µM* | 25µM*
S=C(N/N=C/c1ccccc1Cl)Nc1ccccc1 | 9.5% | ? | 6.0 | -5.3% | -19.4% | · | ·
CCn1c(C)c(C)c2cc(C(=O)NCCCN3CCCC3)ccc21 | -6.9% | · | -27.6 | -19.4% | · | · | ·
O=c1c(-c2nnc(SCc3ccc(Cl)cc3)o2)cccn1Cc1ccccc1 | -9.6% | ? | ? | 3.55µM* | ? | 12.5µM* | ?
CCCCN(C(C)=O)c1ccc2c(c1)C1CC2CCN1C(=O)OCc1ccccc1 (stereo unspecified) | 39.8µM* | · | ? | 3.55µM* | · | 3.96µM* | 7.91µM*
ON=C1c2cc(OCCN3CCCCC3)ccc2-c2ccc(OCCN3CCCCC3)cc21 | -10.3% | ? | · | 3.16µM* | 3.16µM* | ? | -12.2%
CC(=O)c1c(C)[nH]c(C(=O)CSc2nnc(-c3ccccc3)n2Cc2ccc3c(c2)OCO3)c1C | -23.2% | -20.9% | 1.7 | ? | ? | · | ·
CCOC(=O)c1cc2c(=O)n3ccccc3nc2n(Cc2ccco2)c1=NC(=O)c1ccc(OC)cc1OC | 21.3% | 0.0% | -26.5 | ? | ? | ? | 29.9%
COCC1CCCN(Cc2ccc3c(c2)CN(C(=O)c2cnn(C(C)C)c2)CCO3)C1 (stereo unspecified) | -10.6% | · | · | · | · | · | ·
CC1CCCN(CC(O)COc2ccc(-c3ccccc3)cc2)C1 (stereo unspecified) | -24.0% | 8.1% | -28.4 | 2.82µM* | ? | 15.8µM* | 52.4%
OC(CCN1CCCCC1)(c1ccccc1)C1C[C@@H]2C=C[C@H]1C2 (stereo partly specified) | -19.9% | · | -1.5 | ? | · | · | ·
O=C(Nc1ccc(C(F)(F)F)cc1)c1cc(S(=O)(=O)NC2CCCCC2)ccc1F | -4.5% | -10.2%[46.1 µM] | -38.1 | · | · | · | ·
COc1ccc(NC(=O)c2nc[nH]c2C(=O)N[C@@H](C)C(=O)OC(C)(C)C)cc1 | 5.5% | · | 50.5 | -14.4% | · | · | ·
COC(=O)c1cc2c(C)cc3ccc(C)cn3c-2c1C(=O)OC | 0.0% | -12.8% | -21.4 | 3.98µM* | 1.2% | 11.2µM* | 43.3%
CCN(CC)CCOC(=O)C(c1ccccc1)C1CCCCC1 (stereo unspecified) | -22.9% | · | ? | ? | · | 14.1µM* | 13.9%
COc1cc(/C=N/n2nnnc2Nc2ccccc2)cc(OC)c1OC | -16.0% | -13.3% | · | ? | ? | ? | 12.1%
SMILES | FMDV inh | Lassa entry inh | HCMV inh | HCV inhibitor | MARV entry inh | HCV confirm | HCV cytotox
CSc1scc2c1-c1nc(SCC(=O)C(C)(C)C)ncc1CC2 | -5.0% | · | ? | 8.91µM* | · | 25µM* | -15.6%
CCOc1ccc(NC(=O)c2c(NCc3cccs3)sc3c2CCCCC3)cc1 | 46.5% | -13.3%[46.1 µM] | -7.7 | · | · | · | ·
CC(C)c1ccc2oc(=O)cc(CN3CCOCC3)c2c1 | -10.5% | · | -4.9 | 11.5% | · | · | ·
FC(F)Sc1ccc(NC(=S)NC2CCCC2)cc1 | 30.2% | 6.7% | -28.1 | -0.7% | 0.1%[46.1 µM] | · | ·
CC(=O)C[C@@H](O)CC(=O)[C@@H]1OC(=O)[C@@H](C)CCCCc2ccccc21 | -11.9% | · | -8.7 | 8.7% | · | · | ·
CN(C)S(=O)(=O)c1ccc(N2CCCC2)c(C(=O)Nc2nc3ccc(F)cc3s2)c1 | 34.7% | -22.8% | 13.7 | 7.94µM* | ? | ? | -12.8%
CCOc1cc(/C=C/C(=O)Nc2ccc(C(=O)NCCN(CC)CC)cc2)ccc1OCC(C)C | ? | ? | -113.7* | 3.16µM* | 18.3µM* | 15.8µM* | 35.3µM*
COc1ccc2[nH]c(C)c(CCNC(=S)Nc3ccccc3C)c2c1 | 11.8% | ? | -38.0 | ? | -17.0% | · | ·
CCn1c(=O)sc2cc(NC(=O)c3cccc(OC)c3)ccc21 | 20.8% | -4.9%[46.1 µM] | -11.5 | · | 8.5%[46.1 µM] | · | ·
CCOc1ccccc1C(=O)Nc1ccc2nc(N3CCN(c4ncccn4)CC3)cc(C)c2c1 | 8.91µM* | ? | · | 2.24µM* | 13µM* | 4.99µM* | -79.3%
CC(C)n1cc(/C=C(\C#N)S(=O)(=O)c2ccccc2)c2ccccc21 | 4.4% | -12.0% | 54.2 | 8.91µM* | ? | ? | -13.0%
Cc1cc2nc(CSc3ccc(Cl)cc3)cc(=O)n2[nH]1 | 0.0% | 3.0%[46.1 µM] | ? | -0.3% | 11.9%[46.1 µM] | · | ·
CCOC(=O)c1ccc(Nc2c(-c3cccc(O)c3)nc3nc[nH]n23)cc1 | -7.8% | ? | 21.9 | · | · | · | ·
CCOC1=C2CN(S(=O)(=O)c3ccc(C)cc3)[C@@H](c3ccccc3)C[C@H]2[C@H]2C(=O)N(c3ccccc3)C(=O)[C@H]2C1 | -18.2% | · | -10.8 | · | · | · | ·
CCOC(=O)c1ccc(NC2=CC(=O)C(=O)c3ccccc32)cc1 | -3.2% | ? | 19.8 | -16.1% | ? | · | ·
CN1CCC2(CCN3CCc4c(oc5ccccc45)C3C2)N(C)C1=O (stereo unspecified) | · | -11.7% | · | · | ? | · | ·
N#CC1=C(N)Oc2c(ccc3cccnc23)C1c1ccccc1 (stereo unspecified) | ? | · | -25.1 | ? | · | · | ·
Cc1cccc(N2C(=O)CN(Cc3ccccc3)C2=S)c1 | 1.8% | 12.6%[46.1 µM] | -12.4 | -2.8% | 18.6%[46.1 µM] | · | ·
Cc1onc(-c2ccccc2Cl)c1C(=O)Nc1ccccc1C(=O)NC(C)C | · | ? | ? | 4.47µM* | 9.2µM* | 22.3µM* | ?
